Sampled rows, rich in hits. Any-hit rate of the full collection: about 21%.
CYP2C19 inh – human CYP2C19 inhibition; P33261; CYP2C19 Supersomes, luciferin-H EGE luminescence, 30 min; inhibition, % at 5 µM; actives 21% (n = 96,000);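 active = CYP2C19 inhibition above a set limit at 5 µM in the primary screen, cut at about 50% in these data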;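 note: plate controls were negative control wells for no effect and 2.5 mM tranylcypromine positive control for full effect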
Target sequence (P33261 whole entry, looked up): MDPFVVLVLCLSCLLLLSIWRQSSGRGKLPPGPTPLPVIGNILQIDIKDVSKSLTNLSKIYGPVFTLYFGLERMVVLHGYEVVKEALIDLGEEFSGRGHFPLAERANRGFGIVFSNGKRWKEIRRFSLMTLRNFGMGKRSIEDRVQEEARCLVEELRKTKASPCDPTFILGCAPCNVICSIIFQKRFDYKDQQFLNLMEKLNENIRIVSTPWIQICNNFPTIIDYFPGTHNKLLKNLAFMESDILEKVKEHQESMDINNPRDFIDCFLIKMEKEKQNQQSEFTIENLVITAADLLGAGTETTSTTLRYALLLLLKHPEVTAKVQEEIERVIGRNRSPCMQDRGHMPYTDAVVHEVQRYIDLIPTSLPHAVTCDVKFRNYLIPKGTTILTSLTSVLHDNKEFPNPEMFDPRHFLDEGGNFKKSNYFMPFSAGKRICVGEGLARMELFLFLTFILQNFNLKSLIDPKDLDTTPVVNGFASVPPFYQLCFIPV
MRP-1 activ – activators of MRP-1 | H69AR cells + doxorubicin, viability rescue, CellTiter-Glo | viability increase, % at 10 µM | actives 0.61% (n = 140,000) | AID 799;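 active = viability gain under doxorubicin at or above a set limit, the compound median plus 3 SD, cut at about 4.7% in these data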;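 note: MRP-1 overexpressing cells given doxorubicin 25 µM after compound pretreatment; 18-22 h compound pretreatment then 72 h with doxorubicin before readout; 0% = doxorubicin-only wells and 100% = vehicle-treated cells without doxorubicin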
MRP resist rev – MRP-mediated drug resistance reversal | differential viability (reversal), % at 10 µM | AID 602 | actives 0.04% (n = 85,000) | H69AR cells + 2 uM doxorubicin, CellTiter-Glo, 72 h;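 active = viability drop by adding the cancer drug above about 55%, with treated viability meeting a 40% cutoff, limit read from the data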;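 note: viability without doxorubicin minus viability with 2 µM doxorubicin for each compound; larger differential means the compound sensitizes cells more to doxorubicin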
CYP2C19 act – cytochrome P450 2C19 (human) activation; 96,000 tested, under 10 active; P33261; activation factor at 5 µM; recombinant CYP2C19, luciferin-H EGE luminescence; active compounds read high; 0 = fully inhibited enzyme, 1 = untreated enzyme;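 active = activation factor of at least 2 at 5 µM in the primary screen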;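 note: 0 = wells with 2.5 mM tranylcypromine and 1 = vehicle-only wells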
CYP2C9 inh – blocks human cytochrome P450 2C9; inhibition, % at 5 µM; AID 777; actives 20% (n = 96,000); CYP2C9 Supersomes, luciferin-H conversion, luminescence; P11712;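 active = blocking of liver enzyme CYP2C9 beyond about 50% at 5 µM, limit read from the data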
CYP2C9 act – increases human cytochrome P450 2C9 activity; activation factor at 5 µM; P11712; actives 1.4% (n = 96,000); recombinant CYP2C9, luciferin-H conversion, luminescence; active compounds read high; factor 1 = untreated enzyme, 0 = blocked;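 active = activation factor of 2 or more for CYP2C9 at a 5 µM dose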;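 note: 0 = sulfaphenazole-blocked wells and 1 = vehicle-only wells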
* marks the source's active call; other numbers are inactive results.

`COc1ccc2nc(NC(=O)CSc3ccccc3)sc2c1` gave CYP2C19 inh 31, MRP-1 activ 0, MRP resist rev -17, CYP2C19 act 0.7, CYP2C9 inh 63* and CYP2C9 act 0.4.
Screening c1cc(C(c2nnnn2C2CCCC2)N2CCOCC2)ccn1 (configuration not stated) returned CYP2C19 inh 83*, MRP-1 activ 0, MRP resist rev 5, CYP2C19 act 0.2, CYP2C9 inh 28 and CYP2C9 act 0.7.
Screening COc1ccc(OCC(=O)NNC(=O)c2cccc(S(=O)(=O)N(C)C)c2)cc1 returned MRP-1 activ 5.
`Cc1cc(N(CC(=O)NC(C)C)S(C)(=O)=O)ccc1Br` gave MRP-1 activ -2.
For COc1cc(S(=O)(=O)n2nc(C)cc2C)c(OC)cc1Cl the results were CYP2C19 inh 83*, MRP-1 activ -1, MRP resist rev 6, CYP2C19 act 0.2, CYP2C9 inh 29 and CYP2C9 act 0.7.
Screening CC(C)(C)OC(=O)N1Cc2ccccc2C[C@H]1C(=O)O returned CYP2C19 inh -14, MRP-1 activ -1, MRP resist rev 8, CYP2C19 act 1.1, CYP2C9 inh -5 and CYP2C9 act 1.
Screening CCOC(=O)c1sc2nc(CC(=O)OC)nc(NCc3ccco3)c2c1C returned CYP2C19 inh 61*, MRP-1 activ -3, MRP resist rev -6, CYP2C19 act 0.4, CYP2C9 inh 84* and CYP2C9 act 0.2.
Screening COc1ccc(CCNC(=O)CNS(=O)(=O)c2cccs2)cc1OC returned CYP2C19 inh 64*, MRP-1 activ 0, MRP resist rev 4, CYP2C19 act 0.4, CYP2C9 inh 42 and CYP2C9 act 0.6.
`COc1ccc2c(c1)-c1c(sn(-c3ccc(OC)c(OC)c3)c1=S)C(C)(C)N2` gave CYP2C19 inh 25, MRP-1 activ -3, CYP2C19 act 0.7, CYP2C9 inh 59* and CYP2C9 act 0.4.
`COc1ccc(CSc2nnnn2C)cc1F` gave CYP2C19 inh 72*, MRP-1 activ -1, MRP resist rev 2, CYP2C19 act 0.3, CYP2C9 inh -3 and CYP2C9 act 1.
For CN=C(Nc1ccccc1)SC1CC(=O)N(c2ccc(C(=O)OC)cc2)C1=O (configuration not stated) the results were CYP2C19 inh 38, MRP-1 activ 0, CYP2C19 act 0.6, CYP2C9 inh 68* and CYP2C9 act 0.3.
`O=S1(=O)C=CC(Nc2cccc(Cl)c2)C1` (configuration not stated) gave CYP2C19 inh 18, MRP-1 activ -5, MRP resist rev -14, CYP2C19 act 0.8, CYP2C9 inh 71* and CYP2C9 act 0.3.
`CCOC(=O)c1[nH]c(C)c(C(=O)c2cc(F)ccc2F)c1C` gave CYP2C19 inh 95*, MRP-1 activ -5, MRP resist rev -25, CYP2C19 act 0.1, CYP2C9 inh 93* and CYP2C9 act 0.1.
`COc1cccc2cc(C(N)=O)/c(=N/NC(=O)COc3ccc(Cl)cc3)oc12` gave MRP-1 activ -4.
O=C(NCCCN=C1NS(=O)(=O)c2ccccc21)c1ccc(S(=O)(=O)N2CCCCC2)cc1 was read as CYP2C19 inh 19, MRP-1 activ 0, MRP resist rev 4, CYP2C19 act 0.8, CYP2C9 inh 54* and CYP2C9 act 0.5.
Screening COc1ccccc1OCc1ccc(C(=O)n2nc(C)c(Cl)c2C)o1 returned CYP2C19 inh 39, MRP-1 activ 0, MRP resist rev 0, CYP2C19 act 0.6, CYP2C9 inh -36 and CYP2C9 act 1.4.
Clc1ccc(SCCCCN2CCNCC2)cc1 was read as MRP-1 activ -3.
For COC(=O)C1=C(CSc2nccn2C)NC(=O)NC1c1cc(C)ccc1C (configuration not stated) the results were CYP2C19 inh 49, MRP-1 activ -1, MRP resist rev 12, CYP2C19 act 0.5, CYP2C9 inh 28 and CYP2C9 act 0.7.
`Cc1ccc(S(=O)(=O)Oc2ccc3c(c2)O/C(=C\c2cccnc2)C3=O)cc1` gave CYP2C19 inh 72*, MRP-1 activ -2, MRP resist rev -30, CYP2C19 act 0.3, CYP2C9 inh 91* and CYP2C9 act 0.1.
O=C(COc1ccccc1)NCCc1cn2ccsc2n1 was read as CYP2C19 inh 84*, MRP-1 activ 0, MRP resist rev 6, CYP2C19 act 0.2, CYP2C9 inh 44 and CYP2C9 act 0.6.
Screening O=C(CCCNS(=O)(=O)c1ccc(Br)cc1)N1CC[C@@]2(O)CCCC[C@H]2C1 returned CYP2C19 inh 2, MRP-1 activ -2, MRP resist rev -4, CYP2C19 act 1, CYP2C9 inh 4 and CYP2C9 act 1.
COc1cccc(CSc2nc3sc(C)c(C)c3c(=O)n2Cc2ccco2)c1 was read as CYP2C19 inh 56*, MRP-1 activ 1, MRP resist rev -1, CYP2C19 act 0.4, CYP2C9 inh 78* and CYP2C9 act 0.2.
NC(=O)c1ncn([C@@H]2O[C@H](CO)[C@@H](O)[C@H]2O)c1O was read as MRP-1 activ 0.
For CCOc1ccc2[nH]c(=O)c(CN(Cc3ccco3)C(CC)c3nnnn3Cc3ccccc3)cc2c1 (configuration not stated) the results were CYP2C19 inh 16, MRP-1 activ -6, MRP resist rev 0, CYP2C19 act 0.8, CYP2C9 inh 30 and CYP2C9 act 0.7.
`CCOC(=O)Cc1c(C)nc2c(-c3ccc(Cl)cc3)c[nH]n2c1=O` gave CYP2C19 inh 7, MRP-1 activ -2, MRP resist rev -28, CYP2C19 act 0.9, CYP2C9 inh 67* and CYP2C9 act 0.3.
Screening O=C(CCSc1nnc(-c2ccncc2)o1)Nc1ccccc1 returned CYP2C19 inh 86*, MRP-1 activ -2, MRP resist rev 40, CYP2C19 act 0.1, CYP2C9 inh 85* and CYP2C9 act 0.2.
`COc1ccc(S(=O)(=O)N(C)CC(=O)NCc2cccnc2)cc1` gave CYP2C19 inh 39, MRP-1 activ -1, MRP resist rev -9, CYP2C19 act 0.6, CYP2C9 inh 28 and CYP2C9 act 0.7.
COc1ccc2cc(C)c3nnc(SCC(=O)Nc4nc(-c5ccccc5)cs4)n3c2c1 was read as CYP2C19 inh 40, MRP-1 activ 1, CYP2C19 act 0.6, CYP2C9 inh 45 and CYP2C9 act 0.5.
For O=C(O)c1c(-c2ccccc2)c2oc3ccccc3c2[nH]c1=O the results were CYP2C19 inh -13, MRP-1 activ 0, CYP2C19 act 1.1, CYP2C9 inh -4 and CYP2C9 act 1.
O=C1N/C(=N/N=C/c2ccccc2)SC1(c1ccccc1)c1ccccc1 was read as CYP2C19 inh 20, MRP-1 activ 1, MRP resist rev -14, CYP2C19 act 0.8, CYP2C9 inh 94* and CYP2C9 act 0.1.

Screening data as filed in PubChem.
